A selection: hits, their analogues and other compounds. The true share with any hit is near 5.9%.
ALR inh: blocks human ALR sulfhydryl oxidase activity; purified ALR, DTT oxidation, H2O2 HRP-luminol luminescence; AID 485317; P55789; actives 3.8% (n = 290,000); inhibition, % (concentration not given with the values);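 active = mean replicate inhibition above about 79%, with every replicate also reaching it, limit read from the data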
PRMT1 inh: PRMT1 (human) inhibition, primary screen. recombinant PRMT1, activity-based probe fluorescence polarization. inhibition, % at 2.79 µM. actives 1.3% (n = 370,000). AID 652257. Q99873;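 active = inhibition above about 21% made by adding two undisclosed values, limit read from the data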
ABHD5 PLIN5 PPI: blocks binding of human ABHD5 to perilipin-5 | Q00G26+Q8WTS1 | actives 0.78% (n = 360,000) | inhibition, % at 4 µM | Split G. princeps luciferase complementation, luminescence, 4 h;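 active = inhibition above the mean inhibition across every tested compound plus 3 SD, cut at about 22% in these data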
Target sequence (Q00G26 whole entry, looked up): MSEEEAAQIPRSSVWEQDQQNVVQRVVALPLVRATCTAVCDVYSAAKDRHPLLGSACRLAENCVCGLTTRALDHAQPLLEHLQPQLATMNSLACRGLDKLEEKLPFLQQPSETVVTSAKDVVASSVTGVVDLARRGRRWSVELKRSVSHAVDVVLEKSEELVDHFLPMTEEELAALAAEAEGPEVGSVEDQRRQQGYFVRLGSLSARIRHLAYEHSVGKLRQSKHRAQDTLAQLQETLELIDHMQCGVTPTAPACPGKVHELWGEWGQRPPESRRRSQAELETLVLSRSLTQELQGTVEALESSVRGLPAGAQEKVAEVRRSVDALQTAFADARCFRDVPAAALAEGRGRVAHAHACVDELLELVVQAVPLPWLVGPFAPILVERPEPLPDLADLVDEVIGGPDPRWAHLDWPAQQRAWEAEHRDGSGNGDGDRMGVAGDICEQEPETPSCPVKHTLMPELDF
Target sequence (Q8WTS1 whole entry, looked up): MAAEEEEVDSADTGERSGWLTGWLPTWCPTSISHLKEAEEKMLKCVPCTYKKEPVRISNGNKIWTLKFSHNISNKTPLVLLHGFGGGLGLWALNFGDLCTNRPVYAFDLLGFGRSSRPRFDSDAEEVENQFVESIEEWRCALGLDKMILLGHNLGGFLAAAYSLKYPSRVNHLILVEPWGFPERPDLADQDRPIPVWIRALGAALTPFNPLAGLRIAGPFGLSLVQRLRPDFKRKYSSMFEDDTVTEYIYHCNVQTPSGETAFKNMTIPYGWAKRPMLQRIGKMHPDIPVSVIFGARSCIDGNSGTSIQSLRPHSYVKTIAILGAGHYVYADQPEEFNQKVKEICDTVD
rCAG RNA binder: r(CAG) repeat RNA binding; inhibition, % at 3 µM; actives 1.3% (n = 370,000); TO-PRO-1 dye displacement fluorescence;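 active = inhibition above the plate cutoff, the mean of all test compounds on that plate plus 3 SD, cut at about 35% in these data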;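 note: higher means more dye released from RNA so lower well fluorescence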
LANA-H2B inh: blocks KSHV LANA binding to histone H2A/H2B; Q9QR71; actives 0.6% (n = 320,000); cell-free LANA-H2A/H2B peptide, fluorescence polarization; inhibition, % (no concentration beside the values); in the data active = inhibition mostly above about 10%, no sharp cut-off; inactive = mostly below about 6.7%
Rtt109 HAT inh: inhibitors of Candida albicans Rtt109/Vps75 histone acetyltransferase; Q5AAJ8; purified Rtt109/Vps75, ThioGlo CoA-SH fluorescence, 4 h; inhibition, % at 34.9 µM; actives 0.16% (n = 330,000); AID 540336;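 active = inhibition of at least 50% in every replicate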
Numbers stand for hits; n = inactive; x = not tested or not shown.

SMILES	ALR inh	PRMT1 inh	ABHD5 PLIN5 PPI	rCAG RNA binder	LANA-H2B inh	Rtt109 HAT inh
CCCCCn1c(Br)nc2c1c(=O)n(CC(N)=O)c(=O)n2C	92	n	n	n	n	n
CC1Sc2ccc(S(=O)(=O)CCC(=O)N3CCN(c4cccc(Cl)c4)CC3)cc2NC1=O (centres undefined)	n	n	n	n	30	n
CCOc1cc(C(=O)N=c2sccn2C)ccc1OC(F)F	n	n	n	n	20.0	n
CCN(CC)CCNc1nc(-c2ccc(OC)cc2)c(-c2ccc(OC)cc2)s1	99	n	n	n	n	n
O=C(c1cccc(S(=O)(=O)Nc2cccc(C(F)(F)F)c2)c1)N1CCCCC1	x	n	n	n	n	n
O=S1(=O)N[C@@H](Cc2ccccc2)COc2cc(N3CCOCC3)ccc21	x	n	x	n	x	x
COC(=O)c1cc(NCc2ccccc2F)ccc1N1CCOCC1	99	n	n	n	n	n
CCOC(=O)[C@]12CCCCC/C=C\1N(Cc1ccc(OC)cc1)C(=O)[C@H]2CC(=O)NCc1cccc2ccccc12	x	n	x	n	x	x
Cc1ccc(NC(=O)c2ccc(NCCc3ccccc3)c([N+](=O)[O-])c2)cc1F	n	n	n	n	n	n
CC(=O)N(C)c1ccc(N=Nc2c(C)[nH]n(C(N)=S)c2=O)cc1	x	n	n	n	n	n
Oc1ccc(Br)cc1-c1nc2cnccn2c1NC1CCCC1	94.4	n	n	n	n	n
CC(C)[C@@H]1C(=O)N[C@H](Cc2cn(S(=O)(=O)c3ccccc3)c3ccccc23)C(=O)N1C	x	n	x	x	x	x
O=C1NN(c2ccc(F)c(Cl)c2)C(=O)/C1=C\c1cccc(OC(=O)c2cccs2)c1	n	24.3	n	89.8	n	84.3
CC(=O)C1=C(O)C(=O)N(c2ccc(O)cc2)C1c1ccc([N+](=O)[O-])cc1 (centres undefined)	82	n	n	n	n	n
Oc1c(C(c2ccccn2)N2CCCCC2)cc(Cl)c2cccnc12 (centres undefined)	82.8	n	n	n	n	n
CCOC(=O)[C@]12CCCCC/C=C\1N(CCc1ccc(Cl)cc1)C(=O)[C@H]2CC(=O)N1CCSCC1	x	n	x	n	x	x
COc1cc(N2CCC(O)CC2)ccc1Nc1cc(Nc2ccccc2S(=O)(=O)C(C)C)c2cc[nH]c2n1	x	n	x	n	x	x
COc1cc(Nc2c3c(nc4ccccc24)CCCC3)cc(OC)c1OC	98	n	n	n	n	n
CN(C)CCCn1c2c(c(SCC(=O)Nc3ccc4c(c3)OCO4)nc1=O)CCC2	98	n	n	n	n	n
O=C(N/N=C/c1cccs1)c1cc(-c2cccc3ccccc23)n[nH]1	n	n	n	n	17	n
CCCCCCCCCCCCCCCCn1cc[n+](CC(C)=O)c1	x	x	n	x	x	112
CCOC(=O)C1(C)/C(=N/Nc2ccc(Cl)cc2)C(=O)C(=O)N1c1ccccc1 (centres undefined)	99	n	n	n	n	n
COc1cccc(CN2CCN(C(=O)[C@H]3O[C@@H](n4cnc5c(N)ncnc54)[C@H](O)[C@@H]3O)CC2=O)c1	x	n	n	n	x	x
CCOC(=O)C1C(=O)CC(C)(O)C(C(=O)OCC)C1c1ccc(OC)cc1 (centres undefined)	n	n	n	n	n	n
CCC[C@H]1[C@@H](OC(=O)NC2CCC2)CC[C@@]23CCCN2C(=O)CCC[C@@H]13	x	n	x	x	x	x
SMILES	ALR inh	PRMT1 inh	ABHD5 PLIN5 PPI	rCAG RNA binder	LANA-H2B inh	Rtt109 HAT inh
Oc1ccccc1Cn1nnc2ccccc21	x	n	n	n	n	n
CCN(CC)c1ccc2c(-c3ccc(S(=O)(=O)O)cc3S(=O)(=O)[O-])c3ccc(=[N+](CC)CC)cc-3oc2c1	n	x	n	x	150	n
C=CCc1c(C)nc(-c2ccccc2)nc1N/N=C(\C)c1ccccc1	x	n	n	n	x	n
COc1ccc(-c2ccc(CN3C(C(C)C)C(=O)N(Cc4cn(CCC5OCCO5)nn4)CCS3(=O)=O)cc2)cc1 (centres undefined)	x	n	n	n	x	x
COc1ccc(/C=N/n2cncn2)cc1CSc1ccccn1	99	n	n	n	n	n
COc1cc(N2C[C@@]3(O)CC[C@@H](O)[C@@H](OC)[C@@H]3[C@@](C)(O)[C@@H]2CC=C(C)C)cc(OC)c1OC	x	n	x	n	x	x
CCN(CC(=O)Nc1ccc(NC(C)=O)cc1)C(=O)C1CCCC1	n	n	n	n	103	n
COc1ccc(CC(=O)N/N=C/c2ccc(-c3cccc(C(=O)O)c3)o2)cc1OC	n	n	n	n	8.8	n
Oc1ccc(C2CNCc3sccc32)cc1O (centres undefined)	97.7	45.8	n	n	n	n
CN(C)c1ccc(CC2C(=O)Nc3ccccc32)cc1 (centres undefined)	98	n	n	n	n	n
CC1CCc2c(sc3nc(CN4CCOCC4)nc(Sc4ccccc4)c23)C1 (centres undefined)	98	n	n	n	n	n
CCOC(=O)CC(c1ccc(N)cc1)n1c(C)ccc1C (centres undefined)	n	n	n	n	n	n
COc1cc(/C=N/Nc2ccc(C(=O)O)cc2)cc(OC)c1OC	n	n	n	n	n	n
NNc1ccc([N+](=O)[O-])c2[nH][nH]c(=O)c12	x	40	n	42	x	x
CCCC(=O)N1CCC1(C)C(=O)NS(=O)(=O)c1cc2c(cc1C)CCCS2(=O)=O (centres undefined)	x	n	n	n	x	x
Cc1ccccc1C(=O)N1CCC(C(=O)N2CCN(c3ncccn3)CC2)CC1	n	n	n	n	n	n
CCN(C(=O)[C@H]1CC(=O)O[C@@H]1c1ccccc1)c1ccccc1	x	n	x	n	x	x
COCCN1Cc2cccc(C(=O)N3CCN(c4ccccc4)CC3)c2C1=O	94.8	n	n	n	n	n
COc1cc(/C=N/NC(=O)c2cc(-c3c(C)nn(-c4ccccc4)c3C)n[nH]2)ccc1O	83.5	n	n	n	n	x
O=c1oc2cc(O)ccc2cc1-c1ccccc1	90.7	n	n	n	n	n
O=C(N/C(=C\c1ccc([N+](=O)[O-])cc1)C(=O)N1CCCCC1)c1ccccc1	n	n	n	n	12.7	n
Cc1cccc(Cn2nnc3ccccc32)c1O	89.9	n	n	n	n	n
FC(F)(F)c1cccc(CC2CN(Cc3ccccc3)Cc3ccccc3N2c2cc(Cl)cc(Cl)c2)c1 (centres undefined)	x	n	n	n	x	x
COc1cc(/C=C2\SC(N)=NC2=O)cc(Cl)c1O	n	n	n	n	n	n
COC(=O)c1ccc(CSc2cc(C)c3ccccc3n2)o1	n	n	n	n	n	n
Cn1c(=O)c2c(nc(Oc3ccccc3Br)n2C)n(C)c1=O	n	n	n	n	n	n
Nc1ccccc1C(=O)NCC1(c2ccccc2)CCCC1	n	n	n	n	n	n
COC(=O)[C@]12C[C@H](CC(=O)NCc3cccc4ccccc34)C(=O)N(CCc3ccc(OC)c(OC)c3)C1=C[C@H](C(C)C)O[C@@H]2C1CC1	x	n	x	n	x	x
COc1ccc([C@@H]2CC=C(C(=O)O)[C@H](c3cccc(Cl)c3)N2S(=O)(=O)c2ccccc2C)cc1	n	n	n	74	n	n
Cn1c(-c2ccccc2)cc(=NNS(C)(=O)=O)c2cc(S(=O)(=O)O)ccc21	x	n	n	n	x	x
